Active and inactive are the calls of the source. How the calls were made is not given here.

Pantothenate synthetase (Mycobacterium tuberculosis (strain ATCC 25618 / H37Rv)), sequence (P9WIL5 whole entry, looked up): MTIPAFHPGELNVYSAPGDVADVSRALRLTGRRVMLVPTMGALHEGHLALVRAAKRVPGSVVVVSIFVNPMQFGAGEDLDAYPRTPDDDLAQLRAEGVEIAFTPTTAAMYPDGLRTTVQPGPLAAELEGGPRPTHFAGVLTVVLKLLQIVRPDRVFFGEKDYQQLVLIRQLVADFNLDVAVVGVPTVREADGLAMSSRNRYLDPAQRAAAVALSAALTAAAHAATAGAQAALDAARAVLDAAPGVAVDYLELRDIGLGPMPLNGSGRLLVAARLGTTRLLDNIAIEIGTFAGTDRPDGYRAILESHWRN

The assay concerns the target Pantothenate synthetase (Mycobacterium tuberculosis (strain ATCC 25618 / H37Rv)) (UniProt P9WIL5). Kind of assay: Recombinant Mtb pantothenate synthetase (PanC) inhibitors, coupled enzyme, confirmatory (AID 375).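 Further: 0% = full reaction with vehicle and 100% = no enzyme background.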 Conditions: coupled enzyme assay; at 10 µM, stronger effect = higher value.
Usually inhibition stands for the relative decrease from the control value, in per cent. For `Cc1cc2c(c(=O)n1CCc1ccccc1)C(C(C)C)C(C#N)=C(N)O2` (stereo not given), the inhibition is 5% (inactive).
With `Nc1nnc(SCc2cc3c(cc2Cl)OCO3)s1`, the inhibition was 7% (inactive).
Then `CC1CCN(CCc2nc3cc(NS(=O)(=O)c4ccc(F)cc4)ccc3n2C)CC1`, with 5% (inactive); and `Cc1cc(C)nc(NC(=O)c2cnc3sccn3c2=O)n1`, with 13% (inactive).
Then `O=C(Nc1ccc(Cl)cn1)c1cccnc1`, with 0% (inactive); and `[N-]=[N+]=CC(=O)CC(c1ccccc1)N1C(=O)c2ccccc2C1=O` (stereo not given), with 0% (inactive).
The result for `COC1CCCCC1NS(=O)(=O)c1ccccc1` (stereo not given) reads 0% (inactive); that for `COc1cc(NS(=O)(=O)c2ccc(N)cc2)nc(OC)n1`, 0% (inactive); that for `Cn1c(=O)[nH]c(=O)c2[nH]c(NCCCN3CCOCC3)nc21`, 0% (inactive).
Take `Cc1c(C(=O)OC(C)C)[nH]c2c1C(=O)CCC2`: the inhibition is 0% (inactive).
Consider `O=C(O)CC1CCCC(c2ccccc2)C1=O` (stereo not given), for which the inhibition was 5% (inactive).
The result for `COc1ccc(C(=O)Oc2c(CN3CCOCC3)cc(Cl)c3cccnc23)cc1OC` reads 0% (inactive); that for `CCOC(=O)N1CCC(Nc2c(-c3ccc(C)cc3)c(=O)c2=O)CC1`, 0% (inactive).
With `c1cc2c(cc1C1=Nn3c(nnc3C3CCCCC3)SC1)OCO2`, the inhibition is 0% (inactive).
`CCOC(=O)Cc1nnc(NC(=O)c2ccccc2OCC)s1`: the inhibition was 0% (inactive).
Then `COc1ccc(Cl)cc1N1CC(c2nc3ccccc3[nH]2)CC1=O` (stereo not given), with 6% (inactive); and `O=C(OCN1C(=O)c2ccccc2C1=O)c1ccc2c(=O)n3c(nc2c1)CCC3`, with 0% (inactive).
The result for `CCOC(=O)c1cc2cc(F)ccc2nc1C` reads 1% (inactive); that for `CC(Sc1nnc(-c2cc3ccccc3o2)n1-c1ccccc1)C(=O)O` (stereo not given), 12% (inactive).
Then `O=C(O)CC1NC(=O)N(c2ccccc2)C1=O` (stereo not given), with 0% (inactive).
As for `CCCc1ccc(S(=O)(=O)NCCc2ccncc2)cc1`, the inhibition was 0% (inactive).
With `Cc1cccc(NC(=O)C2CCCN(C(=O)Nc3ccccc3)C2)c1C` (stereo not given), the inhibition is 2% (inactive).
Then `CCCCSc1nc2c(cnn2-c2ccc(Cl)cc2)c(=O)[nH]1`, with 0% (inactive); and `CCCc1cc(Nc2cccc(OC)c2)n2ncnc2n1`, with 0% (inactive); and `COc1ccccc1N(C)S(=O)(=O)c1ccc(C(=O)NC2=NCCS2)cc1`, with 7% (inactive).
For `Cn1cccc1Cc1nnc(SCC(=O)N2CCOCC2)n1-c1ccc(F)cc1`, the inhibition was 0% (inactive).
As to `CCOc1ccc(N(CC(=O)NCc2cccc(OC)c2)S(=O)(=O)c2c(C)noc2C)cc1`, the inhibition is 6% (inactive).
Then `CCOC(=O)c1c(C)c(C(=O)NCC2CCCO2)c(C)n1C` (stereo not given), with 7% (inactive); and `C=CCn1c(Cc2cccs2)nnc1SCC(=O)Nc1ccc(OC)c(OC)c1`, with 0% (inactive).
Consider `CC(=O)C1=C(NC(=O)c2ccccc2F)C[C@@H]2[C@H]1C2(C)C`, for which the inhibition is 0% (inactive).
With `COc1cc2cc(C(c3nnnn3C3CCCC3)N(C)C3CCCCC3)c(=O)[nH]c2cc1OC` (stereo not given), the inhibition is 9% (inactive).
Then `CCOC(=O)CSc1nnc([C@H](CC(C)C)NC(=O)OC(C)(C)C)o1`, with 2% (inactive); and `Cc1nc2nc(-c3cccnc3)nn2c(C)c1Cl`, with 0% (inactive).
In the case of `O=C(NCCCN1CCCC1=O)c1cncc(Br)c1`, the inhibition was 0% (inactive).
Regarding `O=C(CCCn1ncn2c(cc3occc32)c1=O)N1CCc2ccccc2C1`, the inhibition was 6% (inactive).
Then `C=CCc1ccccc1OCC(O)CNC(C)C` (stereo not given), with 8% (inactive); and `COc1ccc(-n2nnc3c(=O)n(C/C=C/c4ccccc4)cnc32)cc1`, with 2% (inactive); and `CCOc1ccc2cc(C#N)c(SCC(=O)N3CCCC3)nc2c1`, with 0% (inactive).
The result for `Cc1sc2ncnc(OCC(=O)N3CCN(S(=O)(=O)c4ccccc4)CC3)c2c1C` reads 0% (inactive); that for `Cn1c(Cc2csc(N)n2)nnc1SCC(=O)NCc1ccccc1`, 3% (inactive).
